± gives the standard deviation.

The test system of test [1] is MILI (PIWIL2) piRISC loaded with L1MC piRNA (26 nt). Put plainly: pre-steady-state target cleavage rate (min^-1); guide: L1MC piRNA 5'p-UAACUAAAUACUAUGCAAGCUGUAGG; higher = faster piRNA-guided slicing of the target. In a few lines: (§1)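 Cleave-'n-Seq reactions paired 0.1 nM transcribed, DNA-blocked target RNA library with 1 nM active affinity-purified piRISC holding one synthetic guide, plus or minus 500 nM GTSF1 partner protein, in HEPES–potassium acetate buffer at 33 °C for 0–8 or 0–960 min. After sequencing of uncleaved targets and normalisation to depth and weakly complementary targets, the pre-steady-state cleavage rate was taken from a burst-and-steady-state fit. Three trials were pooled, and k3 was capped at 0.0001 min^-1.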

Test [2] concerns EfPiwi piRISC loaded with L1MC piRNA (26 nt). Nature of the test: pre-steady-state target cleavage rate (min^-1); auxiliary factor: 500 nM Ephydatia muelleri Gtsf1; guide: L1MC piRNA 5'p-UAACUAAAUACUAUGCAAGCUGUAGG; MIWI and MILI are mouse PIWI proteins and EfPiwi is from a freshwater sponge; tags in brackets are library labels; higher = faster piRNA-guided slicing of the target. Put shortly:
as §1

Where [3] appears, read: auxiliary factor: 500 nM mouse GTSF1.
Setting [4] is: auxiliary factor: none (no GTSF1).

In the case of “UCCUCCUACAGCUUGCAUAGUAUUUAGUUG [g2:g26:cont:t1G]”, the “pre-steady-state target cleavage rate” value stood at 0.158 ± 0.016 in test [1] (setting [3]), 0.0087 ± 0.0025 in test [1] (setting [4]) and 0.00723 ± 0.0029 in test [2].

Regarding UCCUGGUACAGCUUGCAUAGUAUUUAGUCA, the “pre-steady-state target cleavage rate” value in test [1] (setting [3]) was 0.159 ± 0.032; in test [1] (setting [4]), 0.00633 ± 0.0029; in test [2], 0.00545 ± 0.0021.

For UCCUGGAACUGCUUGCUUAGUAUUUAGUUA, the “pre-steady-state target cleavage rate” value was 0.206 ± 0.019 in test [1] (setting [3]), 0.0116 ± 0.0026 in test [1] (setting [4]) and 0.00646 ± 0.0033 in test [2].

In the case of UCCUGGAUCAGCUUGCUUAGUAUUUAGUUA, the “pre-steady-state target cleavage rate” value was determined as 0.248 ± 0.019 in test [1] (setting [3]), 0.0092 ± 0.0031 in test [1] (setting [4]) and 0.0228 ± 0.0071 in test [2].

Regarding UCCUGCUACAGCUACCAUAGUAUUUAGUUA, the “pre-steady-state target cleavage rate” value in test [1] (setting [3]) was found to be 0.233 ± 0.032; in test [1] (setting [4]), 0.0038 ± 0.0024; in test [2], 0.00308 ± 0.0021.

With UCCUGGUACAGCUUGCAUUGUAUUUAGUUA, the “pre-steady-state target cleavage rate” value in test [1] (setting [3]) was determined as 0.171 ± 0.017; in test [1] (setting [4]) it was 0.0101 ± 0.0041; in test [2], 0.00513 ± 0.002.

Turning to UCCUGGAUGAGCUUGCAUAGUAUCUUAGUUA, the “pre-steady-state target cleavage rate” value worked out at 0.148 ± 0.017 in test [1] (setting [3]), 0.00732 ± 0.0024 in test [1] (setting [4]) and 0.0147 ± 0.005 in test [2].

Regarding UCCUCUCUACAGCUUGCAUAGUAUUUAGUUA, the “pre-steady-state target cleavage rate” value in test [1] (setting [3]) came to 0.28 ± 0.022; in test [1] (setting [4]), 0.00895 ± 0.0022; in test [2] it was 0.0164 ± 0.006.

For the sequence UCCUGGAUCACCUUGCAUAGUAUUAAGUUA, the “pre-steady-state target cleavage rate” value in test [1] (setting [3]) is 0.201 ± 0.034; in test [1] (setting [4]), 0.00424 ± 0.0023; in test [2], 0.00509 ± 0.0039.

Consider “UCCUCCUACAGCUUGCAUAGUAUUUAGUUU [g2:g26:cont:t1U]”, for which the results for the “pre-steady-state target cleavage rate” value in test [1] (setting [3]), in test [1] (setting [4]) and in test [2] were 0.35 ± 0.02, 0.0339 ± 0.0087 and 0.265 ± 0.062, respectively.

With UCCUGGAUGUGCUGGCAUAGUAUUUAGUUA, the “pre-steady-state target cleavage rate” value in test [1] (setting [3]) came to 0.118 ± 0.012; in test [1] (setting [4]) it was 0.0112 ± 0.0037; in test [2] it was 0.00525 ± 0.0029.

Take UCCUGGAUGUCUUUGCAUAGUAUUUAGUUA: the “pre-steady-state target cleavage rate” value is 0.119 ± 0.015 in test [1] (setting [3]), 0.0125 ± 0.0027 in test [1] (setting [4]) and 0.00871 ± 0.0039 in test [2].

Consider UCCUCCUACAGUUUGCAUAGUAUUUAGUUA, for which the “pre-steady-state target cleavage rate” value in test [1] (setting [3]) was found to be 0.299 ± 0.013; in test [1] (setting [4]), 0.00895 ± 0.0021; in test [2], 0.0845 ± 0.021.

On to UCCUGCUACACGCUUGCAUAGUAUUUAGUUA, for which the “pre-steady-state target cleavage rate” value was 0.218 ± 0.032 in test [1] (setting [3]), 0.00682 ± 0.0029 in test [1] (setting [4]) and 0.00609 ± 0.0019 in test [2].

On to UCCUCCUACAGCUUGGUUAGUAUUUAGUAA, for which the “pre-steady-state target cleavage rate” value amounted to 0.204 ± 0.022 in test [1] (setting [3]), 0.00554 ± 0.0017 in test [1] (setting [4]) and 0.00533 ± 0.0032 in test [2].

Regarding UCCUGGAUGAACUUGCAUAGUAUUUAGUUA, the “pre-steady-state target cleavage rate” value in test [1] (setting [3]) stood at 0.128 ± 0.013; in test [1] (setting [4]), 0.00751 ± 0.0026; in test [2], 0.0179 ± 0.0064.

Consider UCCUGGAUGUGCUUGCAUACUAUUUAGUUA, for which the “pre-steady-state target cleavage rate” value in test [1] (setting [3]) was found to be 0.0281 ± 0.0064; in test [1] (setting [4]), 0.00431 ± 0.0022; in test [2] it was 0.0112 ± 0.0036.

For UCCUGGUAGAGCUUGCAUUGUAUUUAGUUA, the “pre-steady-state target cleavage rate” value was found to be 0.18 ± 0.015 in test [1] (setting [3]), 0.00645 ± 0.0026 in test [1] (setting [4]) and 0.00786 ± 0.0033 in test [2].

As to UCCUGCUACAGCUUCGCAUAGUAUUUAGUUA, the figures for the “pre-steady-state target cleavage rate” value in test [1] (setting [3]), in test [1] (setting [4]) and in test [2] were 0.268 ± 0.019, 0.00637 ± 0.0021 and 0.0225 ± 0.0071, respectively.

As for UCCUCCUACAGCUAGCAAAGUAUUUAGUUA, the entries for the “pre-steady-state target cleavage rate” value in test [1] (setting [3]), in test [1] (setting [4]) and in test [2] were 0.138 ± 0.014, 0.00428 ± 0.0022 and 0.0276 ± 0.0094, respectively.

With UCCUCCUAACAGCUUGCAUAGUAUUUAGUUA, the results for the “pre-steady-state target cleavage rate” value in test [1] (setting [3]), in test [1] (setting [4]) and in test [2] were 0.213 ± 0.018, 0.0084 ± 0.0021 and 0.0133 ± 0.0051, respectively.

Turning to UCCUGGAUCAGGCUUGCAUAGUAUUUAGUUA, the “pre-steady-state target cleavage rate” value in test [1] (setting [3]) was 0.213 ± 0.017; in test [1] (setting [4]) it was 0.0107 ± 0.0028; in test [2], 0.0132 ± 0.0034.

On to UCCUGGAUCAGCUUGCAUAGUAUUUAGUCUA, for which the “pre-steady-state target cleavage rate” value in test [1] (setting [3]) turned out to be 0.0918 ± 0.025; in test [2] it was 0.00289 ± 0.0027.

In the case of UCCUGGAUCAGGUUGCAUAGUAUUUAGAUA, the “pre-steady-state target cleavage rate” value came to 0.1 ± 0.023 in test [1] (setting [3]) and 0.00381 ± 0.0026 in test [2].

For the sequence UCCUCCUACAGCUUGCAUACUAUUUUGUUA, the “pre-steady-state target cleavage rate” value in test [1] (setting [3]) turned out to be 0.0272 ± 0.0077; in test [2], 0.00468 ± 0.0034.

UCCUCCUACAGCUUGCAAAGUAUUUUGUUA: the “pre-steady-state target cleavage rate” value in test [1] (setting [3]) turned out to be 0.0808 ± 0.011; in test [2], 0.00453 ± 0.0028.

On to UCCUGGAACUCGUUGCAUAGUAUUUAGUUA, for which the figures for the “pre-steady-state target cleavage rate” value in test [1] (setting [3]), in test [1] (setting [4]) and in test [2] were 0.154 ± 0.018, 0.00417 ± 0.0024 and 0.00531 ± 0.0017, respectively.
